Measurements reported in PubChem BioAssay AID1159580 (chemical genetic matrix, 2015).
“And” between values parts separate entries of the source, which are not always exact repeats. Equal entries are not always repeated. Out of some 5,500 compounds screened, about 2,000 (36%) were called active. Not shown: some 18% with an inconclusive outcome. No stated cut-off is given here; in the data, active means normalized growth mostly below about 0.91 (no sharp cut-off); inconclusive means no clear call, values can overlap the other calls; inactive means mostly above about 0.92. The list shows a part of the results.

Assay: chemical genetic growth profiling, strain panel (AID 1159580);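 further: tested at 20 µM; growth read once vehicle control cultures reached saturation at 30 °C; 1 = growth at the plate median or of vehicle wells; lower values mean less growth of the strain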
Conditions: S. cerevisiae deletion strains, growth OD

Measured: normalized growth

O=C(O)c1ccc(S(=O)(=O)N(Cl)Cl)cc1
inactive: locus YAL013W, strain DEP1, hits give low values 1 | locus YAL021C, strain ccr4, hits give low values 1 | locus YAL026C, strain drs2, hits give low values 0.962 | locus YAL030W, strain snc1, hits give low values 0.994 | locus YBL061C, strain skt5, hits give low values 0.975 | locus YBR009C, strain hhf1, hits give low values 0.925 | locus YBR021W, strain FUR4, hits give low values 0.987 | locus YBR023C, strain chs3, hits give low values 1 | locus YBR171W, strain sec66, hits give low values 0.969 | locus YBR229C, strain ROT2, hits give low values 1 | locus YBR231C, strain swc5, hits give low values 0.995 | locus YBR279W, strain paf1, hits give low values 0.992 | locus YCL011C, strain gbp2, hits give low values 0.977 | locus YCL016C, strain dcc1, hits give low values 1 | locus YCL029C, strain bik1, hits give low values 1.01 | locus YCL061C, strain MRC1, hits give low values 0.933 | locus YCL069W, strain vba3, hits give low values 0.988 | locus YCR088W, strain abp1, hits give low values 0.998 | locus YDL005C, strain med2, hits give low values 0.996 | locus YDL035C, strain GPR1, hits give low values 0.989 | locus YDL040C, strain nat1, hits give low values 0.992 | locus YDL074C, strain BRE1, hits give low values 0.98 | locus YDL101C, strain DUN1, hits give low values 1 | locus YDL185W, strain tfp1, hits give low values 1.01 | locus YDL192W, strain arf1, hits give low values 1.03 | locus YDR001C, strain nth1, hits give low values 0.978 | locus YDR069C, strain doa4, hits give low values 1.02 | locus YDR101C, strain arx1, hits give low values 1.02 | locus YDR137W, strain rgp1, hits give low values 1.01 | locus YDR150W, strain NUM1, hits give low values 1 | locus YDR159W, strain sac3, hits give low values 0.98 | locus YDR162C, strain NBP2, hits give low values 1 | locus YDR195W, strain ref2 0.996 | locus YDR297W, strain sur2, hits give low values 0.988 | locus YDR318W, strain mcm21, hits give low values 1.01 | locus YDR334W, strain swr1, hits give low values 0.97 | locus YDR335W, strain msn5, hits give low values 0.987 | locus YDR388W, hits give low values 1.02 | locus YDR392W, strain spt3, hits give low values 0.939 | locus YDR502C, strain sam2, hits give low values 1.04 | locus YEL003W, strain gim4, hits give low values 0.964 | locus YEL037C, strain rad23, hits give low values 0.962 | locus YEL061C, strain CIN8 (second series), hits give low values 0.975 | locus YEL061C, strain CIN8, hits give low values 1 | locus YER015W, strain faa2, hits give low values 1 | locus YER016W, strain bim1, hits give low values 0.997 | locus YER110C, hits give low values 1.03 | locus YER111C, strain swi4, hits give low values 0.982 | locus YER155C, strain BEM2 (second series), hits give low values 0.979 | locus YER155C, strain BEM2, hits give low values 0.992 | locus YER167W, strain BCK2, hits give low values 1 | locus YFR010W, strain ubp6, hits give low values 0.959 | locus YGL078C, strain dbp3, hits give low values 1.03 | locus YGL086W, strain mad1, hits give low values 0.991 | locus YGL167C, strain pmr1, hits give low values 0.973 | locus YGL173C, strain kem1, hits give low values 0.982 | locus YGL227W, strain vid30, hits give low values 0.996 | locus YGL240W, strain doc1, hits give low values 1.02 | locus YGL248W, strain PDE1, hits give low values 1 | locus YGL253W, strain hxk2, hits give low values 0.999 | locus YGR078C, strain PAC10, hits give low values 0.998 | locus YGR135W, strain pre9, hits give low values 1.01 | locus YGR252W, strain gcn5, hits give low values 0.971 | locus YHR013C, strain ard1, hits give low values 1.01 | locus YHR027C, strain rpn1, hits give low values 0.993 | locus YHR030C, strain SLT2, hits give low values 0.999 and 0.973 | locus YHR079C, strain IRE1 (second series), hits give low values 1.02 | locus YHR079C, strain IRE1, hits give low values 0.973 | locus YHR094C, strain hxt1, hits give low values 1.03 | locus YHR129C, strain ARP1, hits give low values 0.996 | locus YHR142W, strain chs7, hits give low values 0.971 | locus YHR200W, strain rpn10, hits give low values 1.03 | locus YIL066C, strain RNR3, hits give low values 1 | locus YIL073C, strain SPO22, hits give low values 1.03 | locus YIL125W, strain kgd1, hits give low values 1.01 | locus YIR030C, strain dcg1, hits give low values 1.03 | locus YJL092W, strain hpr5, hits give low values 0.987 | locus YJL095W, strain BCK1 (second series), hits give low values 0.991 | locus YJL095W, strain BCK1, hits give low values 1 and 0.969 | locus YJL115W, strain asf1, hits give low values 0.969 | locus YJL129C, strain trk1, hits give low values 0.996 | locus YJL134W, strain LCB3, hits give low values 1 | locus YJL154C, strain vps35, hits give low values 0.985 | locus YJL164C, strain tpk1, hits give low values 0.954 | locus YJL166W, strain qcr8, hits give low values 1.01 | locus YJL168C, strain set2, hits give low values 1.02 | locus YJL187C, strain SWE1 (second series), hits give low values 0.998 | locus YJL187C, strain SWE1, hits give low values 0.994 | locus YJR043C, strain POL32, hits give low values 0.982
